# How the values were obtained:
# Experiment in all cases: DAPPL (digital affinity profiling via proximity ligation, sequencing); 10 mM Tris-HCl pH 7.5, 50 mM NaCl, 1 mM DTT, 4% glycerol, room temperature, 30 min; GST-TFs on glutathione beads, 16-mer random dsDNA library, 0.1% formaldehyde crosslink after washing; high values mean tight binding
# Conditions in all cases: protein: recombinant; tags: N-terminal GST; dsDNA, one strand shown
# FLI1 = target: T1, FLI1 (Homo sapiens, UniProt Q01543 1-452)
# T1 sequence: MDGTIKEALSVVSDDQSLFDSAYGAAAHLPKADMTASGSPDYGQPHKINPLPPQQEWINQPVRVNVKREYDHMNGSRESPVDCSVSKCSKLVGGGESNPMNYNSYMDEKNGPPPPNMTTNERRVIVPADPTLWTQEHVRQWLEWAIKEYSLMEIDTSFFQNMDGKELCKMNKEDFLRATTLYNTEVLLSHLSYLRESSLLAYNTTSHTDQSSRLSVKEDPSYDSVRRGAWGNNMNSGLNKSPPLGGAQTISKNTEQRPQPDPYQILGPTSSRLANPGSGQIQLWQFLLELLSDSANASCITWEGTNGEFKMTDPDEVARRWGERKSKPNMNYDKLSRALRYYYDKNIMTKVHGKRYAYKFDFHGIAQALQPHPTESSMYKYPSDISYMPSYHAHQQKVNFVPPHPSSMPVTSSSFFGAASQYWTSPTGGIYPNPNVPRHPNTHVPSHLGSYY
# Method in brief: (§1)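 Beads coated with glutathione captured GST-fused human transcription factors that had been expressed in yeast, and the factors were then given DNA barcodes and pooled with a tag-only sample. The pools were incubated with 200 nmole of a random double-stranded 16-mer DNA library in Tris/NaCl/DTT/glycerol buffer for 30 min at room temperature, washed, crosslinked with 0.1% formaldehyde and proximity-ligated with BsaI/T4 ligase at 37 °C for 1 h. PCR amplification and Illumina NextSeq500 sequencing came last. Binding signal is each hexamer's read frequency for a factor divided by its frequency for the tag-only sample.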
# ELK1 = target: T2, ELK1 (Homo sapiens, UniProt P19419 1-428)
# T2 sequence: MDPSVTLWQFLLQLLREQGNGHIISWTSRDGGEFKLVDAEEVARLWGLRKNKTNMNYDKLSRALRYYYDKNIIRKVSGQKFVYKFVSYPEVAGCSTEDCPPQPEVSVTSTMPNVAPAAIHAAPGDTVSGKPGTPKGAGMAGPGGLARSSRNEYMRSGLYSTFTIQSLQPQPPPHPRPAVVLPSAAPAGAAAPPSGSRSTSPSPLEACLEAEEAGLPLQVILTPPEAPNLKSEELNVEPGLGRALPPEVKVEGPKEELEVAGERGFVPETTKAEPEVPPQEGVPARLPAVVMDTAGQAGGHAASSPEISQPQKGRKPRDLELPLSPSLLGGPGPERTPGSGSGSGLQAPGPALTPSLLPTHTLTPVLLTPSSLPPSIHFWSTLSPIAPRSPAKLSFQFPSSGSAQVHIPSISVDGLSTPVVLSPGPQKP
# Method in brief: as §1
# GABPA = target: T3, GABPA (Homo sapiens, UniProt Q06546 1-454)
# T3 sequence: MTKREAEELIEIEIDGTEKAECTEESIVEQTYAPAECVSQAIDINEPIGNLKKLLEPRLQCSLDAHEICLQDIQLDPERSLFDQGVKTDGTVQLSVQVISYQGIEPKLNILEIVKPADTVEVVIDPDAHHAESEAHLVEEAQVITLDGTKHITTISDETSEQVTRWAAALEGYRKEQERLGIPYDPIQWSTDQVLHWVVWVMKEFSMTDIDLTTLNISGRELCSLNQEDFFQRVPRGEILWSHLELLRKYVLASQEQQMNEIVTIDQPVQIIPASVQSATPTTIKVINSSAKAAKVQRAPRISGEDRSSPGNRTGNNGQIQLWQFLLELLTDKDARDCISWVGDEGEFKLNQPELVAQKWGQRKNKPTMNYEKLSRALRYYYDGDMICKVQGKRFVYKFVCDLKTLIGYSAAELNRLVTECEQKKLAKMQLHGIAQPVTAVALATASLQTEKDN
# Method in brief: as §1
# ERG = target: T4, ERG (Homo sapiens, UniProt P11308 1-479)
# T4 sequence: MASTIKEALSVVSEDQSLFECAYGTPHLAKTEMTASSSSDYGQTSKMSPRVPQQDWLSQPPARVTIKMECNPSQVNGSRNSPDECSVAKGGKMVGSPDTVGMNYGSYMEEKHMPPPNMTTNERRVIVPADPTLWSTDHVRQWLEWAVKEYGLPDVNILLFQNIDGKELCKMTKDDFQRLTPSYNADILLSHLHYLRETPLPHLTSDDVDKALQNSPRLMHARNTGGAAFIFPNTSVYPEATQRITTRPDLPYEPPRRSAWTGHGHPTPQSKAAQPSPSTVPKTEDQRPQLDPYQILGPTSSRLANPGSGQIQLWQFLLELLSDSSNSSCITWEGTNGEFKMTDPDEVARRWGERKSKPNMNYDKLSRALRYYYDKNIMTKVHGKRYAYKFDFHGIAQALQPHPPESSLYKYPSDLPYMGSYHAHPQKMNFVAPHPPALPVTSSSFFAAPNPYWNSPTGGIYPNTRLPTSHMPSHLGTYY
# Method in brief: as §1
# ELF1 = ELF1 (Homo sapiens, UniProt P32519 1-619)
# Method in brief: as §1
# EHF = target: T5, EHF (Homo sapiens, UniProt Q9NZC4 1-300)
# T5 sequence: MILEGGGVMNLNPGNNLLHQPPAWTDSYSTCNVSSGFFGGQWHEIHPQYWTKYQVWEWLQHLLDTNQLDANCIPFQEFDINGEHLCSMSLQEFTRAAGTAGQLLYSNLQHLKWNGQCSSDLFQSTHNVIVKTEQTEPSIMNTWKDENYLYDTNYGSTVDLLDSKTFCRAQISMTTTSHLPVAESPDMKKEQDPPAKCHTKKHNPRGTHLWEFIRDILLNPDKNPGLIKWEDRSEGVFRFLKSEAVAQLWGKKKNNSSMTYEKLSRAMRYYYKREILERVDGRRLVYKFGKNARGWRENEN
# Method in brief: as §1
# SPI1 = SPI1 (Homo sapiens, UniProt P17947 1-270)
# Method in brief: as §1
# SPIB = SPIB (Homo sapiens, UniProt Q01892 1-262)
# Method in brief: as §1
# ELK3 = target: T6, ELK3 (Homo sapiens, UniProt P41970 1-407)
# T6 sequence: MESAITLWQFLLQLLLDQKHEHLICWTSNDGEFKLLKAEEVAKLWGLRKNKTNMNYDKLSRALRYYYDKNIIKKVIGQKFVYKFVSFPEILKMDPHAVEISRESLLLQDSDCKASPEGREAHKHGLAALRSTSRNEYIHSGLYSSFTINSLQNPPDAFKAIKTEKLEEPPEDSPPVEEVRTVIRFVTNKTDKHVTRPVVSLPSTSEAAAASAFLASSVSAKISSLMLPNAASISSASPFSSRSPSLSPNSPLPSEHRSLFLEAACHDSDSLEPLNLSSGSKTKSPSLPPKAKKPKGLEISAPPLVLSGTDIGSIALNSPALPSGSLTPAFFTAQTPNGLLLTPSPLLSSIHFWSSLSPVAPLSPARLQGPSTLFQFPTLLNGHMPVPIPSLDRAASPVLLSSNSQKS
# Method in brief: as §1
# Chain of SPIB (Q01892 whole entry): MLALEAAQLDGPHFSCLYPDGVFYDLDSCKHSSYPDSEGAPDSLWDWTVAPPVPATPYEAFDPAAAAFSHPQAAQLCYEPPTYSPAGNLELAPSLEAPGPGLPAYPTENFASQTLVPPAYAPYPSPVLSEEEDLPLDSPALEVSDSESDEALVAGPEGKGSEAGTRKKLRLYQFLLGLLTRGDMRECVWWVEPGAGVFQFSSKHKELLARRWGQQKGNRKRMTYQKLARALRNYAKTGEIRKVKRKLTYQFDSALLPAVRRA
# Chain of ELF1 (P32519 whole entry): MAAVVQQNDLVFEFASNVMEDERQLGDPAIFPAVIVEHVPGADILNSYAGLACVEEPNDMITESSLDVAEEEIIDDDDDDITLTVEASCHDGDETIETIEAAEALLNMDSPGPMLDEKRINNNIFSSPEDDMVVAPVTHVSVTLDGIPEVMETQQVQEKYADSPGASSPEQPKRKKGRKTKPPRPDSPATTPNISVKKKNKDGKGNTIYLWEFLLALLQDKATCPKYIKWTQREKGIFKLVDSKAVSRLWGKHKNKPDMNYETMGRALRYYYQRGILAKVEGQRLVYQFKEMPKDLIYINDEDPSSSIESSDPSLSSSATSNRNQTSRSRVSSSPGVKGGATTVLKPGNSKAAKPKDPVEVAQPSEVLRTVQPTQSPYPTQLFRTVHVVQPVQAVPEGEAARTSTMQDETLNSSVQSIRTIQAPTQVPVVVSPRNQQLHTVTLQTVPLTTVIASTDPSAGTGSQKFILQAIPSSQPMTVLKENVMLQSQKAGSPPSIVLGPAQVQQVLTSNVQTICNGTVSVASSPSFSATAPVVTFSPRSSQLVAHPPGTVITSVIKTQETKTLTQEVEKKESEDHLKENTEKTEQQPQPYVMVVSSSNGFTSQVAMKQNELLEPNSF
Sequence,binding signal (FLI1),binding signal (ELK1),binding signal (GABPA),binding signal (ERG),binding signal (ELF1),binding signal (EHF),binding signal (SPI1),binding signal (SPIB),binding signal (ELK3)
TATGCG,"1.5 fold enrichment (6-mer frequency, TF over GST control)","1.42 fold enrichment (6-mer frequency, TF over GST control)","1.35 fold enrichment (6-mer frequency, TF over GST control)","1.31 fold enrichment (6-mer frequency, TF over GST control)","1.31 fold enrichment (6-mer frequency, TF over GST control)","1.37 fold enrichment (6-mer frequency, TF over GST control)","1.32 fold enrichment (6-mer frequency, TF over GST control)","1.29 fold enrichment (6-mer frequency, TF over GST control)","1.39 fold enrichment (6-mer frequency, TF over GST control)"
ACAAGC,"1.1 fold enrichment (6-mer frequency, TF over GST control)","1.11 fold enrichment (6-mer frequency, TF over GST control)","1.09 fold enrichment (6-mer frequency, TF over GST control)","1.08 fold enrichment (6-mer frequency, TF over GST control)","1.1 fold enrichment (6-mer frequency, TF over GST control)","1.08 fold enrichment (6-mer frequency, TF over GST control)","1.04 fold enrichment (6-mer frequency, TF over GST control)","1.12 fold enrichment (6-mer frequency, TF over GST control)","1.16 fold enrichment (6-mer frequency, TF over GST control)"
CGGATG,"1.53 fold enrichment (6-mer frequency, TF over GST control)","1.66 fold enrichment (6-mer frequency, TF over GST control)","1.49 fold enrichment (6-mer frequency, TF over GST control)","1.92 fold enrichment (6-mer frequency, TF over GST control)","1.45 fold enrichment (6-mer frequency, TF over GST control)","1.67 fold enrichment (6-mer frequency, TF over GST control)","1.52 fold enrichment (6-mer frequency, TF over GST control)","1.6 fold enrichment (6-mer frequency, TF over GST control)","1.6 fold enrichment (6-mer frequency, TF over GST control)"
GTCCCC,"1.14 fold enrichment (6-mer frequency, TF over GST control)","1.29 fold enrichment (6-mer frequency, TF over GST control)","1.19 fold enrichment (6-mer frequency, TF over GST control)","1.23 fold enrichment (6-mer frequency, TF over GST control)","1.19 fold enrichment (6-mer frequency, TF over GST control)","1.28 fold enrichment (6-mer frequency, TF over GST control)","1.23 fold enrichment (6-mer frequency, TF over GST control)","1.24 fold enrichment (6-mer frequency, TF over GST control)","1.29 fold enrichment (6-mer frequency, TF over GST control)"
AAGGAA,"1.19 fold enrichment (6-mer frequency, TF over GST control)","1.27 fold enrichment (6-mer frequency, TF over GST control)","1.2 fold enrichment (6-mer frequency, TF over GST control)","1.44 fold enrichment (6-mer frequency, TF over GST control)","1.25 fold enrichment (6-mer frequency, TF over GST control)","1.48 fold enrichment (6-mer frequency, TF over GST control)","1.48 fold enrichment (6-mer frequency, TF over GST control)","1.29 fold enrichment (6-mer frequency, TF over GST control)","1.21 fold enrichment (6-mer frequency, TF over GST control)"
TAAATC,"1.15 fold enrichment (6-mer frequency, TF over GST control)","1.28 fold enrichment (6-mer frequency, TF over GST control)","1.24 fold enrichment (6-mer frequency, TF over GST control)","1.2 fold enrichment (6-mer frequency, TF over GST control)","1.23 fold enrichment (6-mer frequency, TF over GST control)","1.17 fold enrichment (6-mer frequency, TF over GST control)","1.21 fold enrichment (6-mer frequency, TF over GST control)","1.12 fold enrichment (6-mer frequency, TF over GST control)","1.35 fold enrichment (6-mer frequency, TF over GST control)"
CGAACT,"1.16 fold enrichment (6-mer frequency, TF over GST control)","1.17 fold enrichment (6-mer frequency, TF over GST control)","1.24 fold enrichment (6-mer frequency, TF over GST control)","1.06 fold enrichment (6-mer frequency, TF over GST control)","1.24 fold enrichment (6-mer frequency, TF over GST control)","1.17 fold enrichment (6-mer frequency, TF over GST control)","1.16 fold enrichment (6-mer frequency, TF over GST control)","1.03 fold enrichment (6-mer frequency, TF over GST control)","1.13 fold enrichment (6-mer frequency, TF over GST control)"
ATAATT,"1.31 fold enrichment (6-mer frequency, TF over GST control)","1.38 fold enrichment (6-mer frequency, TF over GST control)","1.38 fold enrichment (6-mer frequency, TF over GST control)","1.4 fold enrichment (6-mer frequency, TF over GST control)","1.27 fold enrichment (6-mer frequency, TF over GST control)","1.37 fold enrichment (6-mer frequency, TF over GST control)","1.28 fold enrichment (6-mer frequency, TF over GST control)","1.39 fold enrichment (6-mer frequency, TF over GST control)","1.42 fold enrichment (6-mer frequency, TF over GST control)"
